Data published in article PMC4336329 (PLoS ONE, 2015).
The whole screen tested about 310,000 compounds, of which about 14,000 (4.5%) showed an effect of 50% or more. The effect is printed as a negative number. This excerpt belongs to a sample that is enriched for strong results.

Biological target: human ether-à-go-go-related gene (hERG) potassium channel (human, UniProt Q12809)
Assay: primary screen, population patch clamp on CHO cells stably expressing hERG; higher = less effect of the substance
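Further: peak tail current of the secondary pulse compared with the same well before compound.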

Chain of human ether-à-go-go-related gene (hERG) potassium channel (Q12809 whole entry, looked up): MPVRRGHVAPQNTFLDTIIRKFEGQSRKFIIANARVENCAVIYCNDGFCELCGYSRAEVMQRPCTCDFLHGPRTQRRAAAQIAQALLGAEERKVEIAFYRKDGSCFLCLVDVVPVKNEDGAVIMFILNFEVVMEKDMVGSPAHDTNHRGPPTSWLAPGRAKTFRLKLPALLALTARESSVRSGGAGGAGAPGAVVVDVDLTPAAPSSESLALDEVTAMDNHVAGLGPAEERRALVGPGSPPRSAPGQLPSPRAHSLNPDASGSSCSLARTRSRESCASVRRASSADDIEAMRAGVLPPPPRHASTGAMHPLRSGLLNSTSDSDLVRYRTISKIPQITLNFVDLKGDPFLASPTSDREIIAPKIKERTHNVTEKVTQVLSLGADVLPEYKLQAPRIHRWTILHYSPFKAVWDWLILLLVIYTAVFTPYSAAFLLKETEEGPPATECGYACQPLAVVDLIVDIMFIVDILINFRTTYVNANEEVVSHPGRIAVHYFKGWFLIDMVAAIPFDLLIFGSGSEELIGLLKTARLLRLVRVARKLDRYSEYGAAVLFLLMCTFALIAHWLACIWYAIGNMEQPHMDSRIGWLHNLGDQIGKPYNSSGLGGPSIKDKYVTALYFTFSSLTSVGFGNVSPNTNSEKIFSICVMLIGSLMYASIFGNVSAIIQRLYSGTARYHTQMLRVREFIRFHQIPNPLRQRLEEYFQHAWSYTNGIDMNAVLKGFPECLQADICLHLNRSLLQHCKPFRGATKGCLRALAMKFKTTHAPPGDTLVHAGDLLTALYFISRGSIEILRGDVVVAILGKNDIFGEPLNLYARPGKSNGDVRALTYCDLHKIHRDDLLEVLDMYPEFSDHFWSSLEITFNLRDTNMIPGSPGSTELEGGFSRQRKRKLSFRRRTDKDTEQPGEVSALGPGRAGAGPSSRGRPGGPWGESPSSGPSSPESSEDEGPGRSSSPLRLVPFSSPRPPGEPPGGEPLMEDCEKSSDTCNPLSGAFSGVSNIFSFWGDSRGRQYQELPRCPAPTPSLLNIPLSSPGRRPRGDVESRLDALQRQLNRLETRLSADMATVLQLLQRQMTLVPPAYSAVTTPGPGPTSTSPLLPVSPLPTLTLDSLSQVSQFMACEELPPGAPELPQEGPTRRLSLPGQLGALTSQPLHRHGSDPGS

| Compound | hERG current change (%, negative = inhibition) at 10uM |
| --- | --- |
| O=c1[nH]c2ccccc2n1CCCN1CCC(n2c(=O)[nH]c3cc(Cl)ccc32)CC1 | -65.5% |
| O=C1CS/C(=N\N=C\c2ccccc2Cl)N1CC1CC1 | 12.3% |
| COc1ccccc1CNn1c(-c2cccc(C)c2)nc2ccccc2c1=O | -11% |
| Cc1ccc(C)c(-n2cc(CN3CCCN(C=O)CC3)c(-c3ccccc3)n2)c1 | -31.9% |
| CCCN(CCC)CCCNC(=O)c1cn(C)c2ccc(S(=O)(=O)N(C)C3CCCCC3)cc2c1=O | -73.7% |
| C=CCN(CC=C)C(=O)C[n+]1ccc(C(N)=O)cc1.[Cl-] | -0.0573% |
| CCOC(=O)/C(=N\Nc1ncnc2ccccc12)c1ccc(OC)cc1 | 15% |
| COc1cccc(CN(C)C(=O)CCNC(=O)c2ccc(Br)cc2)c1 | 0.786% |
| CCN(CC1CCCN(CCc2cccc(OC)c2)C1)C(=O)C=C(C)C (centres unmarked) | -61.1% |
| CC(=O)Nc1ccc(CN2CCN(CCC(C)C)C(CCO)C2)cc1 (centres unmarked) | 19.7% |
| O=C(Nc1ccncc1)c1cc(S(=O)(=O)N2CCCCC2)ccc1Cl | -56.2% |
| O=c1c2cc([N+](=O)[O-])ccc2nc2n1CCCC2 | 4.82% |
| O=C(NN1C(=O)c2ccccc2NC1c1cccnc1)c1ccc([N+](=O)[O-])cc1 (centres unmarked) | -37.5% |
| CCN(CC)c1ccc(/C=C2/C(=O)ON=C2C)cc1 | -20.9% |
| CCCCCCOC(=O)c1ccc(NC(=O)c2cc(OC)c(OC)c(OC)c2Br)cc1 | 5.84% |
| Cc1ccc2nc(CSc3nnc(Nc4ccccc4C)s3)cc(=O)n2c1 | -43% |
| CCc1ccccc1NC(=S)N(CCc1ccncc1)C(C)C | -29.6% |
| COc1ccccc1CNc1nc2nc(C)c(Cl)c(=O)n2[nH]1 | -2.39% |
| CCOC(=O)Nc1cc(C)ccc1OC | 11.2% |
| CC(C)c1ccc(/C=N/NC(=O)c2nnn(-c3nonc3N)c2CN2CCOCC2)cc1 | -56.6% |
| COCc1ccc(C(=O)N(C)CC2CCCN(CCc3ccccc3F)C2)o1 (centres unmarked) | -41% |
| O=C(CN1CCCCCCC1)Nc1cc(Cl)cc(Cl)c1 | 1.75% |

| Compound | hERG current change (%, negative = inhibition) at 10uM |
| --- | --- |
| COc1ccc(/C(C)=N\n2cnnc2)cc1 | 6.86% |
| Clc1ccc2noc(-c3ccccc3)c2c1 | 7.67% |
| COC(=O)c1ccc(CN2CCC(Oc3ccc(C(=O)N4CCCCC4)cc3)CC2)cc1 | -51.7% |
| COc1ccc(N2CCN(CC(=O)NCc3ccc(Cl)cc3)CC2)cc1 | -55.7% |
| CC(=O)N(CC(=O)O)c1ccccc1C(=O)O | 12% |
| Cc1ccc2nc(N3CCN(C=O)CC3)nc(-c3ccccc3)c2c1 | -56% |
| Nc1nonc1-n1nnc(C(=O)N/N=C/c2cccc(O)c2)c1CN1CCCC1 | 7.84% |
| CCOc1ccc(Nc2cc(C)nc3ccc(C)cc23)cc1 | -69.6% |
| CCOC(=O)C1CCCN(CCC(=O)Nc2cc(C)cc(C)c2)C1 (centres unmarked) | -58.4% |
| CC(C)CCN1CCN(Cc2cc3ccccc3[nH]2)CC1CCO (centres unmarked) | -22.4% |
| Cn1cc(CN2CCCC(CNS(=O)(=O)c3cccc4cccnc34)C2)cn1 (centres unmarked) | 5.77% |
| NC(=S)Nc1cc2ccccc2c2ccccc12 | 6.65% |
| CN(CC(=O)Nc1ccc(Cl)c(Cl)c1)Cc1nnc(-c2ccc(F)cc2)o1 | -63.3% |
| Cc1ccc(S(=O)(=O)/C(C#N)=C/c2c(N3CC(C)OC(C)C3)nc3ccccn3c2=O)cc1 (centres unmarked) | -46.3% |
| Fc1ccc(C2CC(c3ccccc3)Nc3ncnn32)cc1 (centres unmarked) | -45.9% |
| COCCn1c(C)cc(C(=O)CSc2ccc(NC(C)=O)cc2)c1C | 12.4% |
| COc1c(C)cc(C(=O)C2CCCN(Cc3cccc4nccnc34)C2)cc1C (centres unmarked) | -64.5% |
| O=P(NS(=O)(=O)c1ccc(Br)cc1)(Oc1ccccc1)Oc1ccccc1 | 12.2% |
| O=C(Nc1ccc2c(c1)OCCO2)c1cnn(-c2ccccc2)n1 | -6.02% |
| CC(=O)c1cccc(S(=O)(=O)NCC(c2ccco2)N2CCCCC2)c1 (centres unmarked) | -24.1% |
| COc1ccc(C(=O)CCN2CCCC(C)C2)cc1.Cl (centres unmarked) | -26.2% |
| CC(=O)NC1=NN(C(C)=O)C(C)(c2ccco2)S1 (centres unmarked) | 14.6% |

| Compound | hERG current change (%, negative = inhibition) at 10uM |
| --- | --- |
| OCCC1CN(Cc2cccnc2)CCN1CCc1ccccc1 (centres unmarked) | -34.8% |
| CCOC(=O)c1c(CSc2ccccc2)n(C)c2ccc(O)c(CN3CCOCC3)c12 | -46.3% |
| CN(CCCC(=O)NCc1ccco1)S(=O)(=O)c1ccccc1 | -5.89% |
| COc1ccc(C)cc1S(=O)(=O)N1CCN(C/C=C/c2ccccc2)CC1 | -23.8% |
| Cc1cc(N2CCCCC2)n2nc(C)c(-c3ccccc3)c2n1 | 13.3% |
| Cc1nonc1C1CCCN1Cc1cn[nH]c1-c1ccc2c(c1)OCO2 (centres unmarked) | -25.6% |
| CCc1ccccc1NC(=O)CN1CCN(C(=O)CNC(=O)c2ccccc2F)CC1 | -13.5% |
| CCCCNC(=O)N1CCCN(c2ccc(C#N)cn2)CC1 | -49.8% |
| CC(C)C(=O)NN(C(=O)c1ccccc1)c1ccccc1 | 20.4% |
| Cc1ccc(NCc2nnc(SCC(=O)c3ccccc3)n2Cc2ccco2)c(C)c1 | -7.53% |
| NNC(=O)c1ccc(Oc2cc(Cl)cc(Cl)c2)o1 | 1.1% |
| O=C(CN1CCN(S(=O)(=O)c2ccc(Br)cc2)CC1)Nc1ccc2c(c1)OCCO2 | -27.9% |
| Cc1ccccc1NC(=O)CN1CCC(NC(=O)Nc2ccccc2)CC1 | -35.9% |
| CCC1(c2ccc(F)cc2)NC(=O)N(CC(=O)N2c3ccccc3CC2C)C1=O (centres unmarked) | -12.9% |
| Cn1c(=O)cc(SCC(=O)NCCCN2CCN(c3ccc(F)cc3)CC2)c2ccccc21 | -69.2% |
| Cc1cc(C)c(C(=O)N2CCCC(N3CCN(c4ccc(F)cc4)CC3)C2)o1 (centres unmarked) | -73.6% |
| O=c1[nH]c(=O)n(CCC2=CCCCC2)c(O)c1/C=N/Nc1ccccc1 | 14.8% |
| Cc1c(CCOC(=O)CC23CC4CC(CC(C)(C4)C2)C3)sc[n+]1CC(=O)c1ccccc1.[Br-] | -56.8% |
| O=C(O)CCC(=O)N1N=C(c2ccc(Br)cc2)CC1c1ccc(Br)cc1 (centres unmarked) | 20.6% |
| CCOC(=O)CNC(=O)/C(=C\c1ccc(F)cc1)NC(=O)c1ccccc1 | -26.4% |
| CCOc1ccc(S(=O)(=O)N(CC)CC(=O)NCc2ccncc2)cc1 | -13.2% |
| Cl.O=C(Nc1cc(F)cc(F)c1)c1ccc(NCCCN2CCCCCC2)c([N+](=O)[O-])c1 | -72.1% |

| Compound | hERG current change (%, negative = inhibition) at 10uM |
| --- | --- |
| CCOC(=O)C(C(=O)OCC)C1CCS(=O)(=O)C1 (centres unmarked) | 14.4% |
| COc1ccc(CN(Cc2cc3ccc(C)cc3[nH]c2=O)Cc2nnnn2C2CCCC2)cc1 | -21.4% |
| CC1CC2=C(C(=O)O1)C(c1ccc(Cl)cc1)Nc1ccccc1N2 (centres unmarked) | -6.21% |
| C=CCNC(=O)c1nn2cccnc2c1Cl | 12.7% |
| CCN(CC)C(=O)COc1ccc(/C(C)=N/NC(=O)c2ccccc2Br)cc1 | 8.89% |
| CCN1CCCC1CNC(=O)c1ccc(N2CCOCC2)c(NS(=O)(=O)c2ccc(OC)cc2)c1 (centres unmarked) | -24.4% |
| O=C(CN1CCCCCC1)Nc1ccc(Cl)cc1F | -2.05% |
| CC[C@@H]1[C@H]2CCCC(=O)N3CC[C@@H](C[C@@H]1Nc1ccccc1)[C@@H]23 | -3.88% |
| Cn1cc(C=C2C(=O)OC3(CCCCC3)OC2=O)c2ccccc21 | 9.19% |
| Cc1cc(C)c(S(=O)(=O)N2CCCOC2CNC(=O)C(=O)NCc2cccnc2)c(C)c1 (centres unmarked) | 8.23% |
| C=CCn1c(SCc2ccccc2)nc2scc(-c3ccc(C)o3)c2c1=O | 8.76% |
| Cc1ccccc1NC(=O)CCN1CCN(C)CC1 | 19.4% |
| O=c1[nH]c(=O)n(CCC2=CCCCC2)c(O)c1C=NC1CCN(Cc2ccccc2)CC1 | -58.6% |
| Cc1cc(OCc2cc(C(=O)NCc3cc(C(C)C)no3)no2)cc(C)c1Cl | 9.79% |
| CCOC(=O)C1CCN(S(=O)(=O)c2cc(C(=O)OC)n(C)c2)CC1 | -8.49% |
| COc1ccc(Cl)cc1NC(=O)CN(C)C(=O)c1ccc(OCc2ccccc2)c(OC)c1 | 6.49% |
| CC(CCc1ccccc1)NC(=O)c1ccccc1Cl (centres unmarked) | -4.82% |
| CO/N=C(\N)c1nonc1N | 0.407% |
| CCCC(=O)OCC(=O)Nc1cc(Cl)ccc1[N+](=O)[O-] | 16.8% |
| Nc1sc(-c2ccccc2)cc1C(=O)N/N=C/c1ccc(Cl)cc1 | 18.1% |
